The structures appear in SMILES notation.

In test [1] the target is 5'-AMP-activated protein kinase catalytic subunit alpha-2 (Homo sapiens) (UniProt P54646). The following applies: at 1 µM.
Test [2] has as its target T1, NUAK family SNF1-like kinase 1 (Homo sapiens) (UniProt O60285).
T1 sequence (whole entry): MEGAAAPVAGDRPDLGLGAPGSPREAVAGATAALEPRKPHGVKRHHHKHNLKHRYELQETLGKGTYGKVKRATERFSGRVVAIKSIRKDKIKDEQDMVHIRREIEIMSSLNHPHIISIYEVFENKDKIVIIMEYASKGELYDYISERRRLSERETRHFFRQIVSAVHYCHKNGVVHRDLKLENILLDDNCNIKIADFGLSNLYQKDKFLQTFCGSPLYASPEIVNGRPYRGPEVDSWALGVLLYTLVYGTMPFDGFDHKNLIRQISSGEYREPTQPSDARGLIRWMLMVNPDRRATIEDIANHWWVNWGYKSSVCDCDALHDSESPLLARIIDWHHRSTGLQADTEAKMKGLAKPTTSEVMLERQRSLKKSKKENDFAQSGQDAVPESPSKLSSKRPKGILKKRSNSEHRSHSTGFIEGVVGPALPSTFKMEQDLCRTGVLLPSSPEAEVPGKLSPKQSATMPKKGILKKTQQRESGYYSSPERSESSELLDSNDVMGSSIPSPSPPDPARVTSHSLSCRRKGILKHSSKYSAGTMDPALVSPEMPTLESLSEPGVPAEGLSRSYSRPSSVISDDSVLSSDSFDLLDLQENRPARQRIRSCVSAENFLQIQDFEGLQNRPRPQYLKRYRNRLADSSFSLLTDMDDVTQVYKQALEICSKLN
The settings on record: at 0.1 µM.

Test [3] concerns the target T1, NUAK family SNF1-like kinase 1 (Homo sapiens). The following applies: at 1 µM.
Test [4] deals with T2, Serine/threonine-protein kinase BRSK1 (Homo sapiens) (UniProt Q8TDC3).
T2 sequence (whole entry): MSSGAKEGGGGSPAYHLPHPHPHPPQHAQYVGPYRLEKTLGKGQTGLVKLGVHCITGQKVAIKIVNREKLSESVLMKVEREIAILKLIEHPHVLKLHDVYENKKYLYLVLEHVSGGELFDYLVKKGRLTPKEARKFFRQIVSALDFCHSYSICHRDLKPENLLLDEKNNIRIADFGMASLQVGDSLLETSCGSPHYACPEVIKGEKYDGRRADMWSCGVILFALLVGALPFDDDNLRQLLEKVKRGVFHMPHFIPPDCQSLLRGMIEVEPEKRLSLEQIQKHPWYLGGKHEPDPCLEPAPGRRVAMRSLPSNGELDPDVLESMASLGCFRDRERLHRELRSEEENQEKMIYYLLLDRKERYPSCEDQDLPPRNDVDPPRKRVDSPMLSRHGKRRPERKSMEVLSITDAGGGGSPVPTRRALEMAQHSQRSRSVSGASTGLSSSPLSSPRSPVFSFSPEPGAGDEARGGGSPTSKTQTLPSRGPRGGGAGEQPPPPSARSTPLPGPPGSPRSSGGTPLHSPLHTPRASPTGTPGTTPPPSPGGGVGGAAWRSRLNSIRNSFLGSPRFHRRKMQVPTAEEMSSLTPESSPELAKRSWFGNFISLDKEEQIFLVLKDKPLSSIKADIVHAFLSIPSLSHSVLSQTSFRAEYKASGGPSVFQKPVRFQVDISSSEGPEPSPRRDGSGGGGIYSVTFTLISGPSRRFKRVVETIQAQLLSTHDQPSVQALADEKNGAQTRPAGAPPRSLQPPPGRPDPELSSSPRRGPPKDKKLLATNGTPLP
The settings on record: at 0.1 µM.

Test [5] deals with T2, Serine/threonine-protein kinase BRSK1 (Homo sapiens). The settings on record: at 1 µM.
In test [6] the target is T3, Serine/threonine-protein kinase BRSK2 (Homo sapiens) (UniProt Q8IWQ3).
T3 sequence (whole entry): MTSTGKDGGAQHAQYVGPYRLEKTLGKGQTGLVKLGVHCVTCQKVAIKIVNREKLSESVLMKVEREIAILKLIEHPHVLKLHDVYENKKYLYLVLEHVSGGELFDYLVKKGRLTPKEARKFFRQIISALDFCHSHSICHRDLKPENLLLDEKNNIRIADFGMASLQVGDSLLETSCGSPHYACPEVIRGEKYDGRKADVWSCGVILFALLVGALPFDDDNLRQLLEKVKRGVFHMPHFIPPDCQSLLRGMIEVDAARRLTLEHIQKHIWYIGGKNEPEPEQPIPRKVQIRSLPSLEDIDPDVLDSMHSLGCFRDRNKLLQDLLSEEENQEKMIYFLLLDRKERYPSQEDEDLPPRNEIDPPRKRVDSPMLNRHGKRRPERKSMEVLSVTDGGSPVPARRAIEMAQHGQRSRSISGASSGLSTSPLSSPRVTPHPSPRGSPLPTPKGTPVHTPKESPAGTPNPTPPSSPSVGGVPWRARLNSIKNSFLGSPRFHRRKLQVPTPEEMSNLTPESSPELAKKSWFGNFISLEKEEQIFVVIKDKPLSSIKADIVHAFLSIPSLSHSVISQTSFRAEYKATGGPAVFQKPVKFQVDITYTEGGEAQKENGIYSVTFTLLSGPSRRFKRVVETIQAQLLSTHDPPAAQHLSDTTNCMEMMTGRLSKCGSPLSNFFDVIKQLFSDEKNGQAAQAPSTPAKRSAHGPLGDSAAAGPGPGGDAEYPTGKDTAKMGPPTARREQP
The following applies: at 0.1 µM.

The target of test [7] is T3, Serine/threonine-protein kinase BRSK2 (Homo sapiens). The settings on record: at 1 µM.
For test [8], the target named is Calcium/calmodulin-dependent protein kinase type 1D (Homo sapiens) (UniProt Q8IU85). The following applies: at 0.1 µM.
Sequence of Calcium/calmodulin-dependent protein kinase type 1D (Homo sapiens) (Q8IU85 whole entry, looked up): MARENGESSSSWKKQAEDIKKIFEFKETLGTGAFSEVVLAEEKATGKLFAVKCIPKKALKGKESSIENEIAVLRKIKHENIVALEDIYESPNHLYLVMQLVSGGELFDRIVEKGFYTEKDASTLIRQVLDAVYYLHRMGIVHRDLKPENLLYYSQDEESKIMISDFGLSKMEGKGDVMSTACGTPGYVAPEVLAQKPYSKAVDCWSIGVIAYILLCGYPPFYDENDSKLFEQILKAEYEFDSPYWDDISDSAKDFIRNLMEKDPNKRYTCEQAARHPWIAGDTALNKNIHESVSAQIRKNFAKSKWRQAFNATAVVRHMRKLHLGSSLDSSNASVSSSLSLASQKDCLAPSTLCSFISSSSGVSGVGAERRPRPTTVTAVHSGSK
Test [9] shares this target. The following applies: at 1 µM.
Test [10] concerns the target Calcium/calmodulin-dependent protein kinase type II subunit alpha (Homo sapiens) (UniProt Q9UQM7). The following applies: at 0.1 µM.
The target is the same in test [11]. The settings on record: at 1 µM.
Test [12] deals with Calcium/calmodulin-dependent protein kinase type II subunit delta (Homo sapiens) (UniProt Q13557). The settings on record: at 0.1 µM.
Sequence of Calcium/calmodulin-dependent protein kinase type II subunit delta (Homo sapiens) (Q13557 whole entry): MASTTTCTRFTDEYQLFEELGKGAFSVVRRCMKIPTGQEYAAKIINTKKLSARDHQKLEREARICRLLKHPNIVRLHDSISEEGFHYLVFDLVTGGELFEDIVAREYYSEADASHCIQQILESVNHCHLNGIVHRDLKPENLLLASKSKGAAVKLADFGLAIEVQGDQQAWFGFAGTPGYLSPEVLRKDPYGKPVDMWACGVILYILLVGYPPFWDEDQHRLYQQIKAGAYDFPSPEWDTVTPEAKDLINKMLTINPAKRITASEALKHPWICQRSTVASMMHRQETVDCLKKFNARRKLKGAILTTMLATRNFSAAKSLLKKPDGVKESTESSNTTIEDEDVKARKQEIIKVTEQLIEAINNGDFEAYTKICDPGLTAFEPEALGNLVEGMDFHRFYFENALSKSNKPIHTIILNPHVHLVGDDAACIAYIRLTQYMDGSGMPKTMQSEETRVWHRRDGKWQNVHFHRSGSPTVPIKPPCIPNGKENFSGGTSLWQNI
The target is the same in test [13]. The following applies: at 1 µM.
In test [14] the target is T4, Calcium/calmodulin-dependent protein kinase type IV (Homo sapiens) (UniProt Q16566).
T4 sequence (whole entry): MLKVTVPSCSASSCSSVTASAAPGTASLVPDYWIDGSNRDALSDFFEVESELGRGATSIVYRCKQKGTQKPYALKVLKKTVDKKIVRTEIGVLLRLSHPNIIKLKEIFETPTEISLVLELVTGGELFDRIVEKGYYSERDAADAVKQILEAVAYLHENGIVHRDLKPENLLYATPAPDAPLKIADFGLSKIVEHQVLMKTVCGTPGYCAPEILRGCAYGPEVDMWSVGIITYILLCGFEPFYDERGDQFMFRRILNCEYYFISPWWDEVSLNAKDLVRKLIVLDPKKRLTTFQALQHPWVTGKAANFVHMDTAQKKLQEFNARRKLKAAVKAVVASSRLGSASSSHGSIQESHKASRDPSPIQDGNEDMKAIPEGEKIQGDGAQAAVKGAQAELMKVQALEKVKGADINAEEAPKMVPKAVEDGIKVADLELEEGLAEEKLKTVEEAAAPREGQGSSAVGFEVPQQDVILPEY
The settings on record: at 0.1 µM.

Test [15] addresses T4, Calcium/calmodulin-dependent protein kinase type IV (Homo sapiens). The following applies: at 1 µM.
The target of test [16] is T5, Serine/threonine-protein kinase Chk1 (Homo sapiens) (UniProt O14757).
T5 sequence (whole entry): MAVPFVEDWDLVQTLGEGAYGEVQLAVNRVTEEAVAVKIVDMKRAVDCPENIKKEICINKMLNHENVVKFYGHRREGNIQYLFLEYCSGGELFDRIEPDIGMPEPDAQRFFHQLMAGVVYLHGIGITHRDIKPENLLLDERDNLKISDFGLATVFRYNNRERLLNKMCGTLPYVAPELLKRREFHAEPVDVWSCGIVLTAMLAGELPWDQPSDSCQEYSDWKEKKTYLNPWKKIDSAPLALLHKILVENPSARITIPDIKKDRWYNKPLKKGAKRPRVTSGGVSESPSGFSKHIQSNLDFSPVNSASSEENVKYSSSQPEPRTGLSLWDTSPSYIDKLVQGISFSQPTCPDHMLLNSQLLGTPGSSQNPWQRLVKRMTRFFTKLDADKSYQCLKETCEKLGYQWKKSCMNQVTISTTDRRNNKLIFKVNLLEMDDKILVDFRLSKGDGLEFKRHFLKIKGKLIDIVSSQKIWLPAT
The following applies: at 0.1 µM.

The target of test [17] is T5, Serine/threonine-protein kinase Chk1 (Homo sapiens). The following applies: at 1 µM.
For test [18], the target named is Serine/threonine-protein kinase Chk2 (Homo sapiens) (UniProt O96017). The settings on record: at 0.1 µM.
Sequence of Serine/threonine-protein kinase Chk2 (Homo sapiens) (O96017 whole entry): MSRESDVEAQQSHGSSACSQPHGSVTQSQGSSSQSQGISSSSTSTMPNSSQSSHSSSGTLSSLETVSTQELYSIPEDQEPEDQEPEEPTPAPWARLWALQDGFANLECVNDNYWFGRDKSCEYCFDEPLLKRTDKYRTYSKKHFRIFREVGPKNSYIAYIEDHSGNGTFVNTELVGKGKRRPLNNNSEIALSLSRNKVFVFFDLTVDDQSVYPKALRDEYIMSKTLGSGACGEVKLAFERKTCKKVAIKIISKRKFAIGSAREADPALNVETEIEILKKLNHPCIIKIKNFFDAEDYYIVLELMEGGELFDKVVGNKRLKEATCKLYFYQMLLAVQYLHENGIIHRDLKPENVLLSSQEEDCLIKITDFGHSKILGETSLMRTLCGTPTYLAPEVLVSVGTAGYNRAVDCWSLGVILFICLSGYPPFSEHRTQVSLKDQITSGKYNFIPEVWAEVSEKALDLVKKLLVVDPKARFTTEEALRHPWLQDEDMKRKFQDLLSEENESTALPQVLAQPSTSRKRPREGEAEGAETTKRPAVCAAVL
Test [19] shares this target. The following applies: at 1 µM.
Test [20] deals with Death-associated protein kinase 1 (Homo sapiens) (UniProt P53355). The settings on record: at 0.1 µM.
Sequence of Death-associated protein kinase 1 (Homo sapiens) (P53355 whole entry, looked up): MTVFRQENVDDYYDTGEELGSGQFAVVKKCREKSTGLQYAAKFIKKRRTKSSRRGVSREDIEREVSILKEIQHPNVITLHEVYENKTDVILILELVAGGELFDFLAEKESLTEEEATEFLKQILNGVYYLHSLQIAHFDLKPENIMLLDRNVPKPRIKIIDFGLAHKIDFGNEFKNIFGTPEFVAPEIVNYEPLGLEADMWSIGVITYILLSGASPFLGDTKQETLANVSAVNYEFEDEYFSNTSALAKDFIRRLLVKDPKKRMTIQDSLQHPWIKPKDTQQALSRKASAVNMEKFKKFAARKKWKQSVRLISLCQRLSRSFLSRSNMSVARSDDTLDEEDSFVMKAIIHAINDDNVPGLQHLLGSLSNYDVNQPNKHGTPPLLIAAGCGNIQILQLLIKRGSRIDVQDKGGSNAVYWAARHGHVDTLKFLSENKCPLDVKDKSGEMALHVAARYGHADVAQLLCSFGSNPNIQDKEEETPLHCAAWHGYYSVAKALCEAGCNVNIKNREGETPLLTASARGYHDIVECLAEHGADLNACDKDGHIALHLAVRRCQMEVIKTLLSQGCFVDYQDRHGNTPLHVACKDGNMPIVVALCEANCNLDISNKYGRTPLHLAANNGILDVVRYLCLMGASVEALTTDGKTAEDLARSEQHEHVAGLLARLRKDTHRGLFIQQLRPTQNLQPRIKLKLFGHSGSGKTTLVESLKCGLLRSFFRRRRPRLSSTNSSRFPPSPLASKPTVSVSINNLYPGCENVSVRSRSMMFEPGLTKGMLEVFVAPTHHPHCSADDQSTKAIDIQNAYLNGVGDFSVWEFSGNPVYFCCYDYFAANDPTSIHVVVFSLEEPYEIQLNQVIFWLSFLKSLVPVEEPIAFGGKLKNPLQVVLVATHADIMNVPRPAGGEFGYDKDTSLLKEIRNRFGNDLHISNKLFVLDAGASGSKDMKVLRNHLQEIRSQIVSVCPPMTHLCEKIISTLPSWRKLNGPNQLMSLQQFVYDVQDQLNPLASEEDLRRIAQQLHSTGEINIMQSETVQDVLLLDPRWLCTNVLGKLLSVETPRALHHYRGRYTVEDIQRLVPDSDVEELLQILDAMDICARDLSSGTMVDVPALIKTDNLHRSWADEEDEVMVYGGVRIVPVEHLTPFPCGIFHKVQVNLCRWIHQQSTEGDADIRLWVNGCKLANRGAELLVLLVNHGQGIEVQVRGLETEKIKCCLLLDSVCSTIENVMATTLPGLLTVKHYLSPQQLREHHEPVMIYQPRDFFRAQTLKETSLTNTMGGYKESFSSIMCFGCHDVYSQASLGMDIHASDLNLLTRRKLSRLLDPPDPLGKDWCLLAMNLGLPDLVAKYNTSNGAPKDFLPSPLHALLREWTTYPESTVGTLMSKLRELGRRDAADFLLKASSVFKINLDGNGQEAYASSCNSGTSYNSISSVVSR

Sequence of Calcium/calmodulin-dependent protein kinase type II subunit alpha (Homo sapiens) (Q9UQM7 whole entry): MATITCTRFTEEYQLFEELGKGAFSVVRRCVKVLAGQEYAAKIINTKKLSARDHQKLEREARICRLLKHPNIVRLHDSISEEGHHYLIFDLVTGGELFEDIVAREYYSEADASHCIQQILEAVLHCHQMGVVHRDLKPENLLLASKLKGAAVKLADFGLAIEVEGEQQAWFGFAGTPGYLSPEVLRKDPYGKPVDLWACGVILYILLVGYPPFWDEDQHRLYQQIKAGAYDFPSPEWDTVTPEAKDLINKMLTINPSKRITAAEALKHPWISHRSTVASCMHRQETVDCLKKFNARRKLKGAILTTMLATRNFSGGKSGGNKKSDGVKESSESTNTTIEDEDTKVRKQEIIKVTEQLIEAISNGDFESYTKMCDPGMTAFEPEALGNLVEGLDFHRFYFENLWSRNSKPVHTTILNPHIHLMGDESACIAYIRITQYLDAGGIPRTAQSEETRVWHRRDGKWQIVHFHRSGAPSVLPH
Sequence of 5'-AMP-activated protein kinase catalytic subunit alpha-2 (Homo sapiens) (P54646 whole entry, looked up): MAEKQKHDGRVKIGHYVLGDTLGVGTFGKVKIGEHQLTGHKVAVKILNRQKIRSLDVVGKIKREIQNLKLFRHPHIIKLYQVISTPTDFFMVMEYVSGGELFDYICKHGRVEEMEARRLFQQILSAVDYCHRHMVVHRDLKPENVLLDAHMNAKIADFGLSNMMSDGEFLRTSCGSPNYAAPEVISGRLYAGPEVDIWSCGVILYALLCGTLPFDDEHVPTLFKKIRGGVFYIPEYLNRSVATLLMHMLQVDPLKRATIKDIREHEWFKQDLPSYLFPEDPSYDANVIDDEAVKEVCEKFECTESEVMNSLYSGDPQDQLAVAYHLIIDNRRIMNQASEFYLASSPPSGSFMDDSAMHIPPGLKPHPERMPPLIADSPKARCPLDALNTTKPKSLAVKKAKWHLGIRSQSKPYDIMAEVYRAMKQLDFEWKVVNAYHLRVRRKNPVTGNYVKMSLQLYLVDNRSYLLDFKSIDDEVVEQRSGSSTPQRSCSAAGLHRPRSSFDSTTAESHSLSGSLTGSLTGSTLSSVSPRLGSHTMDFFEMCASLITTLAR

Consider `COC(=O)Nc1nc2ccc(S(=O)(=O)c3ccc(NC(=O)Nc4cc(C(F)(F)F)ccc4F)cc3)cc2[nH]1`, for which the inhibition in [1] is 3.39%; in [2], 3.25%; in test [3], 4.84%; in test [4], 3.17%; in test [5], 4.39%; in test [6], 2.33%. Also, the inhibition in [7] is 2.89%; in [8] it was 0.42%; in test [9], 1.45%; in test [10], 3.34%; in [11], 3.22%; in test [12], 3.61%. For the same compound, the inhibition is 3.6% in test [13]; -0.05% in test [14]; 0.07% in test [15]; 1.24% in test [16]; 3.43% in test [17]; 1.62% in [18]. In addition, the inhibition was determined as 1.94% in test [19] and 3.73% in test [20].
For the compound `CCn1cc(-c2ccnc3[nH]ccc23)c(-c2cccc(NC(=O)Nc3ccc(OCc4ccccc4)cc3)c2)n1`, the inhibition was 2.24% in test [1]; -0.37% in [2]; 1.67% in [3]; -0.66% in test [4]; 3.32% in test [5]; 1.2% in test [6]. For the same compound, the inhibition in test [7] is 0.5%; in test [8], 1.03%; in test [9] it was 4.92%; in test [10], 1.2%; in test [11], -2.25%; in test [12] it was 1.86%. In addition, the inhibition in test [13] was -0.28%; in [14] it was 0.6%; in [15] it was -0.67%; in test [16] it was 1.82%; in test [17], -1.06%; in test [18], -0.17%. The inhibition in [19] is -0.76%; in test [20], 1.61%.
As to `CCn1c(-c2nonc2N)nc2c(C#CC(C)(C)O)ncc(OC3CCNCC3)c21`, the inhibition is 43.3% in [1]; 6.16% in [2]; 42.9% in test [3]; 1.45% in test [4]; 10.5% in test [5]; 2.8% in test [6]. The inhibition in test [7] worked out at 19.2%; in test [8] it was 1.83%; in test [9], 8.97%; in test [10] it was 3.85%; in test [11], 5.73%; in test [12] it was 4.43%. Besides, the inhibition in test [13] came to 8.15%; in [14], 1.96%; in [15], 6.84%; in test [16], 2%; in test [17] it was 4.29%; in test [18], 2.65%. The inhibition in [19] was 7.53%; in [20], 4.3%.
In the case of `COC(=O)c1sc(-n2cnc3cc(OC)c(OC)cc32)cc1OCc1ccccc1C(F)(F)F`, the inhibition was 5.51% in test [1]; 18.4% in test [2]; 47.1% in [3]; 0.92% in test [4]; 2.12% in test [5]; 2.43% in [6]. The inhibition in test [7] is 4.63%; in [8], 0.66%; in test [9], 2.52%; in [10] it was 5.18%; in test [11] it was 5.27%; in test [12], 4.25%. Also, the inhibition in test [13] turned out to be 11.3%; in test [14], 1.9%; in test [15], 11.2%; in test [16] it was 1.72%; in test [17] it was 2.67%; in [18], 3.73%. The inhibition is 4.65% in [19] and 0.08% in [20].
Turning to `O=S(=O)(CCNCc1ccc(-c2ccc3ncnc(Nc4ccc(OCc5cccc(F)c5)c(Cl)c4)c3c2)o1)c1ccccc1`, the inhibition was 4.37% in [1]; 0.36% in test [2]; 2.65% in test [3]; -0.02% in test [4]; 4.07% in [5]; 3.29% in test [6]. The inhibition was 3.94% in test [7]; 1.31% in test [8]; 1.55% in test [9]; 4.23% in [10]; 2.35% in test [11]; 3.72% in [12]. Also, the inhibition was 4.42% in test [13]; -0.6% in test [14]; 0.28% in test [15]; 7.26% in [16]; 10.1% in test [17]; 2.55% in test [18]. Moreover, the inhibition in test [19] was determined as 3.38%; in [20], 8.91%.
With `COc1ccc2[nH]c3c4[nH]c5ccc(OC)cc5c4c4c(c3c2c1)C(=O)NC4=O`, the inhibition in test [1] came to 51.6%; in test [2], 78%; in test [3], 77.3%; in [4], 71.3%; in test [5] it was 102%; in test [6], 92.2%. The inhibition in [7] is 94.9%; in test [8], 6.96%; in [9] it was 39.6%; in [10] it was 6.99%; in test [11], 22.9%; in test [12], 17.4%. For the same compound, the inhibition in [13] is 57.6%; in test [14], -5.78%; in [15], -3.69%; in test [16], 22.4%; in [17] it was 65.6%; in [18], 81.2%. The figures for the inhibition in test [19] and in [20] were 83.4% and 2%, respectively.

A word on the inhibition: it is the drop in the measured response relative to a control, in per cent.

For the origin of these results see ChEMBL document CHEMBL1961873, “Compounds: GSK PKIS; Assays: Nanosyn kinase panel” (2012).
